Among the data in PubChem BioAssay AID493169 (National Center for Advancing Translational Sciences (NCATS), 2011) are Potency values, retold here.

Inconclusive results are not listed. Entries that show only a call come without a potency. Calls of active or inactive are those of the source. Calls follow the shape of the dose curve; as a rule, active = well fitted inhibition curve with a large enough effect; inconclusive = small, poorly fitted or top-dose-only effect; inactive = flat fitted curve, though single readings scatter.
Potency is read from the fitted curve at half-maximal effect.

The nature of this assay: CHOP2 Reporter Counterscreen Assay for Inhibitors of Ubiquitin-specific Protease USP2a.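 Also: activated enterokinase alone at 50 pM in a cell-free format rather than USP2a or CHOP2; nearly all actives have a fitted effect of over 55% in size.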 The following applies: purified enterokinase, fluorogenic substrate, 485/531 nm; series mostly up to 38.3 µM. Put shortly: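 Cell-free counterscreen with pre-activated enterokinase alone (50 pM final) in 20mM Tris-HCl pH 8.0, 2mM CaCl2, 2mM beta-mercaptoethanol, 0.05% CHAPS; compound preincubation 30 min RT, reporter substrate 25nM final, fluorescence read after 10 min (Ex 485/Em 531).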
Background: A counterscreen serves to expose hits that act by an unwanted route or on another target.
`CCn1c(CN2CCOCC2)nnc1SCC(=O)Nc1ccc(C(C)=O)cc1`: the Potency result is “inactive”.

Turning to `CCCCCCCCCCCCCCCCn1cc[n+](C)c1`, the Potency was 10 µM (active).

With `CCOC(=O)N1CCN(C(=O)CN(c2cccc(C)c2)S(=O)(=O)c2ccccc2)CC1`, the Potency entry is “inactive”.

Consider `COC(=O)c1[nH]c2ccc(C)cc2c1NC(=O)CN1CCCc2ccccc21`, for which the Potency was 10 µM (active).

For the molecule `CC1=NN(c2ccc(C)cc2)C(=O)/C1=C/c1ccc(-c2cc([N+](=O)[O-])ccc2O)o1`, the Potency is 11.2 µM (active).

In the case of `CCOC(=O)c1c(-c2ccc(C)o2)csc1NC(=O)COC(=O)c1ccc(NC(N)=O)cc1`, the Potency entry is “inactive”.

With `COc1ccc(NC(=O)CN(Cc2ccccc2)S(C)(=O)=O)cc1`, the Potency entry was “inactive”.

As to `COc1cc(OC)cc(-c2c(C#Cc3ccsc3)c3cc(-c4ccc(OC)c(F)c4)ccc3n2C)c1`, the Potency entry is “inactive”.

On to `Cc1ccc(C(=O)C(=S)N2CCOCC2)cc1`, for which the Potency entry is “inactive”.

As to `COc1ccc(CCn2c(O)cc3nn(-c4nc5ccccc5s4)c(=O)c-3c2C)cc1`, the Potency is 11.2 µM (active).

Turning to `NS(=O)(=O)c1ccc(NC(=O)CN2CCCCC2)cc1`, the Potency result was “inactive”.

Consider `COc1ccc2[nH]c(=O)c(CN(C)C(=O)C3CCCCC3)cc2c1`, for which the Potency entry was “inactive”.

Take `CN(c1ccccc1)S(=O)(=O)c1ccc(Cl)c(C(=O)NCCc2c[nH]c3ccccc23)c1`: the Potency entry is “inactive”.

Consider `Cc1c2c(=O)n(-c3nc4ccccc4s3)nc-2cc(O)n1Cc1ccccc1`, for which the Potency was 11.2 µM (active).

For the molecule `O=S(=O)(Nc1cccc(-c2cn3c(n2)SCC3)c1)c1ccc(F)cc1F`, the Potency result was “inactive”.

As to `O=C(COC(=O)/C=C/c1ccc(Cl)cc1)NC1CC1`, the Potency entry was “inactive”.

With `COC(=O)c1[nH]c(=O)c2ccccc2c1OCc1ccccc1`, the Potency result was “inactive”.

Consider `COc1ccc(C(=O)C[N+]2(C)CCOCC2)cc1`, for which the Potency result is “inactive”.

For the molecule `CCC(CO)Nc1nc(CN2CCCCC2)nc2scc(-c3ccccc3)c12` (stereo not given), the Potency result is “inactive”.

As to `CC(CN1CCCCC1)OC(=O)c1ccc(Cl)cc1` (stereo not given), the Potency entry was “inactive”.

As for `CCOC(=O)C(C)Sc1nnc(Cn2c(=O)sc3ccccc32)n1-c1ccccc1` (stereo not given), the Potency entry was “inactive”.

For `CCn1c(COc2ccc(C)cc2)nnc1SCC(=O)Nc1ccc2c(c1)OCCO2`, the Potency entry was “inactive”.

Turning to `O=C(O)c1cccc(S(=O)(=O)NNc2ccccc2C(F)(F)F)c1`, the Potency entry is “inactive”.

Consider `N#CNC(=Nc1cccc(F)c1)SCc1cccc(F)c1`, for which the Potency entry is “inactive”.

Regarding `O=C(N/N=C/c1ccc(-c2ccc(Cl)c(C(=O)O)c2)o1)c1cc2c(ccc3ccccc32)o1`, the Potency was 11.2 µM (active).

For the molecule `Cc1cc(N2CCC(C(=O)NC3CC3)CC2)nc(-c2ccccc2)n1`, the Potency result was “inactive”.

`COc1cccc(NC(=O)CSc2nncn2-c2ccccn2)c1`: the Potency result was “inactive”.

`Cc1cccc(NCc2nc(-c3ccccc3)no2)c1`: the Potency entry was “inactive”.

Turning to `COCCn1nnnc1CN(CCc1ccccc1)Cc1cc2ccc(C)cc2[nH]c1=O`, the Potency entry was “inactive”.

With `O=C(N/N=C1\CC(c2ccccc2)Oc2ccccc21)c1ccc(O)cc1` (stereo not given), the Potency result was “inactive”.

For `COc1ccccc1C(=O)n1nc(-c2cccnc2)nc1NCc1ccccc1`, the Potency is 1 µM (active).

For the molecule `COc1ccc(-c2csc(Nc3ccc(S(=O)(=O)Nc4cc(OC)nc(OC)n4)cc3)n2)cc1`, the Potency result is “inactive”.

For `CCc1c(O)nc(SCC(=O)Nc2ccccc2OC)[nH]c1=O`, the Potency result was “inactive”.

Consider `COc1ccc(CCNC(=O)Cc2cc(=O)[nH]c(=O)[nH]2)cc1OC`, for which the Potency entry was “inactive”.

As to `CCCn1c(N2CCN(Cc3cccc(C)c3)CC2)nc2c1c(=O)[nH]c(=O)n2C`, the Potency entry was “inactive”.

Turning to `CC(=O)O[C@H]1[C@H](O)[C@H](Oc2c(O)c(C)c3c4c2[C@@H](C)CC[C@@H]4[C@@H](C)C[C@H]3C=C(C)C)O[C@@H](C)[C@H]1O`, the Potency result is “inactive”.

For the molecule `CS(=O)(=O)c1nc(-c2ccc(Br)cc2)cc(-c2ccccc2)c1C#N`, the Potency entry was “inactive”.

Regarding `CC(C)N(C(=O)c1sc2cc([N+](=O)[O-])ccc2c1Cl)C(C)C`, the Potency entry is “inactive”.

As to `COc1ccc(-c2nc(C#N)c(NCC3CCCO3)o2)cc1OC` (stereo not given), the Potency result was “inactive”.

As for `CCNC1=C(Cl)C(=O)c2ccccc2C1=O`, the Potency result is “inactive”.
